Assay results taken from PubChem BioAssay (NCI).
Compounds without any hit were thinned out: in the full panel of roughly 83,000, 20% have a hit.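 Single-concentration screen, 48 h exposure, 96-well plates. Endpoint: percent growth. Below 10 = active.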 Values without a mark were called inactive. Active and inactive are the calls of the source.

Assays:
Experiment in all cases: NCI-60 one-dose screen, 48 h (100 = growth as untreated, 0 = no growth, -100 = all killed)
Conditions in all cases: 10 µM unless noted
[1] = system: NCI-H23 lung
[2] = system: NCI-H226 lung
[3] = system: NCI-H322M lung
[4] = system: HOP-62 NSCLC
[5] = system: NCI-H460 lung
[6] = system: HOP-92 NSCLC
[7] = system: NCI-H522 lung
[8] = system: A549/ATCC NSCLC
[9] = system: COLO 205 colon
[10] = system: DU-145 prostate
[11] = system: K-562 leukemia
[12] = system: MALME-3M melanoma
[13] = system: MDA-MB-231 breast
[14] = system: RXF 393 renal
[15] = system: SF-268 CNS
[16] = system: SF-295 CNS
[17] = system: SF-539 CNS
[18] = system: UACC-257 melanoma
[19] = system: M14 melanoma
[20] = system: 786-0 renal

Structure (SMILES): O=C(Nc1ccc(CN2CCOCC2)cc1)c1[nH]ncc1Nc1ncnc2sccc12
- growth [1]: -3.72% (active)
- growth [2]: 15.5%
- growth [3]: 6.2% (active)
- growth [4]: 20.1%
- growth [5]: 3.28% (active)
- growth [6]: 22.9%
- growth [7]: 7.15% (active)
- growth [8]: 13.6%
- growth [9]: -34.9% (active)
- growth [10]: 5.47% (active)
- growth [11]: 4.04% (active)
- growth [12]: 8.16% (active)
- growth [13]: 15.8%
- growth [14]: -43% (active)
- growth [15]: 1.23% (active)
- growth [16]: 17.8%
- growth [17]: -34.1% (active)
- growth [18]: 19.9%
- growth [19]: 14.4%

Structure (SMILES): CC1(C)CC(=O)C(c2c(-c3ccccc3)[nH]c3[nH]c(=S)[nH]c(=O)c23)=C(O)C1
- growth [1]: 110%
- growth [2]: 108%
- growth [3]: 102%
- growth [4]: 112%
- growth [5]: 117%
- growth [6]: 84.7%
- growth [7]: 107%
- growth [8]: 89.8%
- growth [20]: 104%
- growth [9]: 119%
- growth [10]: 124%
- growth [12]: 112%
- growth [13]: 101%
- growth [14]: 115%
- growth [15]: 106%
- growth [16]: 152%
- growth [18]: 80.2%
- growth [19]: 107%

Structure (SMILES): COc1ccc(-c2cc(-c3cccnc3)nc3sc4c(=O)n(-c5ccc(C)cc5)cnc4c23)cc1OC
- growth [1]: 95.7%
- growth [2]: 93.3%
- growth [3]: 92.4%
- growth [4]: 98.4%
- growth [5]: 101%
- growth [6]: 63.6%
- growth [7]: 99.8%
- growth [8]: 103%
- growth [9]: 97.6%
- growth [10]: 101%
- growth [11]: 111%
- growth [12]: 102%
- growth [13]: 90.1%
- growth [14]: 98.5%
- growth [15]: 100%
- growth [16]: 101%
- growth [17]: 89.4%
- growth [18]: 104%
- growth [19]: 99%

Structure (SMILES): Cn1c2ccccc2c2c3[nH]c(=O)[nH]c(=O)c3c3c4ccccc4n(C)c3c21
- growth [1]: 43.3%
- growth [2]: 52.6%
- growth [3]: 51.4%
- growth [4]: 38.1%
- growth [5]: 20.1%
- growth [6]: -4.38% (active)
- growth [7]: 20.4%
- growth [8]: 24.3%
- growth [9]: 53.8%
- growth [10]: 29.2%
- growth [11]: 56.1%
- growth [12]: 20%
- growth [13]: 46%
- growth [14]: 6.48% (active)
- growth [15]: 32.4%
- growth [16]: 69.6%
- growth [17]: 39.5%
- growth [18]: 78.1%
- growth [19]: 31.8%

Structure (SMILES): CN1CCN(c2ccc3nc(-c4ccc5nc(-c6ccc(OCCC(C)(C)C)cc6)[nH]c5c4)[nH]c3c2)CC1
- growth [1]: -3.61% (active)
- growth [2]: 95.3%
- growth [3]: 40.7%
- growth [4]: 21.5%
- growth [5]: -80% (active)
- growth [6]: 69.6%
- growth [7]: -38% (active)
- growth [8]: -45.3% (active)
- growth [20]: -60.2% (active)
- growth [9]: 5.08% (active)
- growth [10]: -80.9% (active)
- growth [12]: 18.2%
- growth [13]: -33.3% (active)
- growth [14]: -72.1% (active)
- growth [15]: 56.6%
- growth [16]: 50.9%
- growth [17]: -72.3% (active)
- growth [18]: 110%
- growth [19]: -11.2% (active)

Structure (SMILES): Cc1cc(=O)oc2cc(Oc3nc(-c4cccs4)cn4c(-c5cccs5)cnc34)ccc12
- growth [1]: 56.6%
- growth [2]: 83%
- growth [3]: 89.4%
- growth [4]: 59%
- growth [5]: 50.5%
- growth [6]: 7.71% (active)
- growth [7]: 74.6%
- growth [8]: 58.5%
- growth [9]: 75%
- growth [10]: 55.4%
- growth [11]: 81.6%
- growth [12]: 39.1%
- growth [13]: 63.2%
- growth [14]: 63.6%
- growth [15]: 76.3%
- growth [16]: 47.5%
- growth [17]: 60%
- growth [18]: 48.2%
- growth [19]: 67.5%

Structure (SMILES): CCN1CCN(Cc2ccc(NC(=O)Nc3nc4ccc(Oc5ccnc(C(=O)NC)c5)cc4s3)cc2C(F)(F)F)CC1
- growth [1]: -12.2% (active)
- growth [2]: -1.71% (active)
- growth [3]: 17.1%
- growth [4]: -13% (active)
- growth [5]: -66.7% (active)
- growth [6]: -68.3% (active)
- growth [7]: -46.5% (active)
- growth [8]: -41.7% (active)
- growth [9]: -40.5% (active)
- growth [10]: -16.1% (active)
- growth [12]: -68% (active)
- growth [13]: -78.4% (active)
- growth [14]: -88.4% (active)
- growth [15]: -47.3% (active)
- growth [16]: -23.9% (active)
- growth [17]: -85.2% (active)
- growth [18]: -49.2% (active)
- growth [19]: -76.2% (active)

Structure (SMILES): Cn1c2ccccc2c2c3c(c4c5ccccc5[nH]c4c21)C(=O)N(N)C3=O
- growth [1]: 46.1%
- growth [2]: 53.4%
- growth [3]: 85.1%
- growth [4]: 44.3%
- growth [5]: 17.5%
- growth [6]: 80%
- growth [7]: 50.2%
- growth [8]: 66.4%
- growth [9]: 56.8%
- growth [10]: 57.4%
- growth [11]: 49.7%
- growth [12]: 69.2%
- growth [13]: 82.9%
- growth [14]: 67.9%
- growth [15]: 45.8%
- growth [16]: 27.1%
- growth [17]: 20.2%
- growth [18]: 76.8%
- growth [19]: 37.2%
